Experimental findings from the supplement of paper PMC9262897, “Low-cost anti-mycobacterial drug discovery using engineered E. coli” (Nature Communications, 2022) are described below.

The assay has as its system E. coli TESEC Mtb Alr. Nature of the assay: growth (OD600 after 10 h); higher = more growth (less inhibition). The note with it: compound 0.1 mM. On the procedure: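 TESEC Mtb Alr E. coli, or the Alr+ wild-type control, in 384-well plates with Prestwick library compounds at 0.1 mM and 1% DMSO, across arabinose induction levels of 1E3 to 1E7 nM. Growth is read as OD600 after 10 h at 37 °C in triplicate biological replicates.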

[1] abbreviates: arabinose 1000 nM, raw OD600 reference: median of DMSO wells 0.294, cell-free background 0.041.
The mark [2] stands for this setting: arabinose 10000 nM, raw OD600 reference: median of DMSO wells 0.264, cell-free background 0.041.
Setting [3] is: arabinose 100000 nM, raw OD600 reference: median of DMSO wells 0.201, cell-free background 0.041.
[4] abbreviates: arabinose 1000000 nM, raw OD600 reference: median of DMSO wells 0.193, cell-free background 0.041.
Setting [5] is: arabinose 10000000 nM, raw OD600 reference: median of DMSO wells 0.146, cell-free background 0.041.

Structures are written as SMILES. Counter-ions that a name gives are not always drawn. ± gives the standard deviation of the averaged measurements.

In the case of `CCN[C@H]1C[C@H](C)S(=O)(=O)c2sc(S(N)(=O)=O)cc21` [Dorzolamide hydrochloride], the growth is 0.296 ± 0.003 under setting [1]; 0.293 ± 0.013 under setting [2]; 0.211 ± 0.038 under setting [3]; 0.187 ± 0.0042 under setting [4]; 0.15 ± 0.0023 under setting [5].
The corresponding values for `O=C(O)c1ccccc1C(=O)Nc1ccc(S(=O)(=O)Nc2nccs2)cc1` [Phthalylsulfathiazole] are 0.298 ± 0.011, 0.266 ± 0.022, 0.198 ± 0.02, 0.184 ± 0.0082 and 0.166 ± 0.0046.
Consider `CCCCC1C(=O)N(c2ccccc2)N(c2ccc(O)cc2)C1=O` (stereo not given) [Oxyphenbutazone], for which the growth under setting [1] turned out to be 0.255 ± 0.0043; the growth under setting [2] is 0.262 ± 0.0047; the growth under setting [3] amounted to 0.211 ± 0.027; the growth under setting [4] was 0.124 ± 0.0071; the growth under setting [5] came to 0.129 ± 0.004.
As to `c1ccc(CNc2ncnc3nc[nH]c23)cc1` [Aminopurine, 6-benzyl], the growth is 0.243 ± 0.0086 under setting [1]; 0.262 ± 0.006 under setting [2]; 0.19 ± 0.014 under setting [3]; 0.166 ± 0.0054 under setting [4]; 0.149 ± 0.013 under setting [5].
In turn, `CNCCCC1c2ccccc2C=Cc2ccccc21` [Protriptyline hydrochloride] returned a growth under setting [1] of 0.219 ± 0.0041; a growth under setting [2] of 0.256 ± 0.018; a growth under setting [3] of 0.157 ± 0.0029; a growth under setting [4] of 0.12 ± 0.0051; a growth under setting [5] of 0.137 ± 0.0036.
Take `C#C[C@]1(OC(C)=O)CC[C@H]2[C@@H]3CCC4=C[C@@H](OC(C)=O)CC[C@@H]4[C@H]3CC[C@@]21C` [Ethynodiol diacetate]: the growth reads like this: under setting [1], 0.233 ± 0.016; under setting [2], 0.215 ± 0.034; under setting [3], 0.12 ± 0.0032; under setting [4], 0.0855 ± 0.0055; under setting [5], 0.161 ± 0.018.
`Cc1cc(-c2ccccc2)nnc1NCCN1CCOCC1` [Minaprine dihydrochloride] yielded a growth under setting [1] of 0.288 ± 0.011; a growth under setting [2] of 0.25 ± 0.0072; a growth under setting [3] of 0.182 ± 0.012; a growth under setting [4] of 0.155 ± 0.004; a growth under setting [5] of 0.156 ± 0.0078.
The corresponding values for `NS(=O)(=O)c1cc2c(cc1Cl)NC(CC1CCCC1)NS2(=O)=O` (stereo not given) [Cyclopenthiazide] are 0.278 ± 0.0078, 0.2543 ± 0.0017, 0.273 ± 0.013, 0.191 ± 0.0034 and 0.143 ± 0.0052.
